# About 79,000 compounds went through this panel and 15% of them were active in at least one assay; those are over-represented in the sample as a whole. A number with no mark means an inactive call. Calls of active or inactive are those of the source. Cut-off read from the data, not from the text of the source: active = growth inhibition above about 70%; inactive = the rest.
# How the values were obtained:
# [1] = NCI Yeast Anticancer Drug Screen. Data for the rad52 strain (AID 147);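 note: 0% = growth of vehicle-treated control cultures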; conditions: S. cerevisiae rad52 mutant growth inhibition, active compounds read high
# Method in brief: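 DNA repair-defective yeast; compound exposure; growth scored against vehicle controls.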
# [2] = NCI Yeast Anticancer Drug Screen. Data for the wt1 strain (AID 149);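 note: 0% = growth of vehicle-treated wt1 cultures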; conditions: S. cerevisiae wt1 strain (SPY 50644) growth inhibition, active compounds read high
# Method in brief: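 wt1 yeast, compound-treated; % growth inhibition vs vehicle control.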
# [3] = NCI Yeast Anticancer Drug Screen. Data for the mgt1 strain (AID 153); conditions: S. cerevisiae mgt1 mutant growth inhibition, active compounds read high
# Method in brief: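 Growth inhibition relative to vehicle controls was scored for the mgt1 yeast strain after compound exposure.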
# [4] = NCI Yeast Anticancer Drug Screen. Data for the rad50 strain (AID 155);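 note: 0% = growth of vehicle-only cultures of the same strain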; conditions: S. cerevisiae rad50 strain growth inhibition, active compounds read high
# Method in brief: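 Genetically altered yeast (DNA repair pathway); compound treatment; growth inhibition vs vehicle ctrl.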
# [5] = NCI Yeast Anticancer Drug Screen. Data for the mec2-1 strain (AID 157); conditions: S. cerevisiae mec2-1 strain, active compounds read high
# Method in brief: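 Growth inhibition is read against vehicle-treated controls after compound exposure of the mec2-1 yeast strain, which is defective in DNA damage repair or cell cycle control.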
# [6] = NCI Yeast Anticancer Drug Screen. Data for the rad14 strain (AID 159);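 note: 0% = growth of vehicle-treated control cultures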; conditions: S. cerevisiae rad14 strain growth inhibition, active compounds read high
# Method in brief: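 Test compounds were applied to a repair-deficient yeast strain. Its growth was then compared with that of cultures given vehicle alone, and inhibition was expressed relative to those controls.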
# [7] = NCI Yeast Anticancer Drug Screen. Data for the sgs1 mgt1 strain (AID 161);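 note: 0% = growth of cultures given vehicle only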; conditions: S. cerevisiae sgs1 mgt1 strain, active compounds read high
# Method in brief: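 Percent growth inhibition was derived by comparing compound-exposed mutant yeast with vehicle-exposed cultures. The strain carries alterations in DNA damage repair.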
# [8] = NCI Yeast Anticancer Drug Screen. Data for the CLN2oe strain (AID 163);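 note: 0% = growth of vehicle-only control cultures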; conditions: S. cerevisiae CLN2oe strain, active compounds read high
# Method in brief: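 Compound-treated yeast; growth vs vehicle ctrl = % inhibition. Genetically altered strain (cell-cycle control).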
# [9] = NCI Yeast Anticancer Drug Screen. Data for the cln2 rad14 strain (AID 165);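 note: 0% = growth equal to vehicle treated cultures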; conditions: S. cerevisiae cln2 rad14 strain, active compounds read high
# Method in brief: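 Growth inhibition, relative to vehicle-treated controls, is the read-out. The test organism is a yeast strain with defined genetic alterations, cln2 rad14.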
# [10] = NCI Yeast Anticancer Drug Screen. Data for the bub3 strain (AID 167); conditions: S. cerevisiae bub3 mutant strain, active compounds read high
# Method in brief: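 Yeast carrying a defined mutation is treated with each compound, and growth is compared with that of vehicle-exposed cells to give inhibition.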
# [11] = NCI Yeast Anticancer Drug Screen. Data for the wt2 strain (AID 169);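 note: 0% = growth of vehicle-treated yeast cultures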; conditions: S. cerevisiae wt2 strain growth inhibition, active compounds read high
# Method in brief: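 Compound exposure of yeast; growth compared with vehicle controls; inhibition reported.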
# [12] = NCI Yeast Anticancer Drug Screen. Data for the mlh1 strain (AID 171);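 note: 0% = growth of vehicle-treated control cultures of the same strain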; conditions: S. cerevisiae mlh1 strain growth inhibition, active compounds read high
# Method in brief: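 Compounds are applied to a genetically altered yeast strain, and its growth is compared with that of vehicle-treated cultures to give percent inhibition.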
# [13] = NCI Yeast Anticancer Drug Screen. Data for the sgs1 strain (AID 173);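 note: 0% = growth of vehicle-only control cultures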; conditions: S. cerevisiae sgs1 mutant, active compounds read high
# Method in brief: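 Compounds applied to genetically altered yeast; growth compared with vehicle-treated cultures to give % inhibition.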
# [14] = NCI Yeast Anticancer Drug Screen. Data for the mlh1 rad18 strain (AID 175); conditions: S. cerevisiae mlh1 rad18 strain growth inhibition, active compounds read high
# Method in brief: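 Cells of a genetically altered yeast strain, deficient in DNA damage repair, were treated with compound. Their growth was then compared with that of vehicle-treated cultures to give inhibition.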
# [15] = NCI Yeast Anticancer Drug Screen. Data for the rad18 strain (AID 177); conditions: S. cerevisiae rad18 mutant growth inhibition, active compounds read high
# Method in brief: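 Compounds are applied to a repair-deficient yeast strain, and growth is compared with that of vehicle-treated cultures to give percent inhibition.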
# [16] = at 5.0 µM (retest, dose inferred, filed as 0.5)
# [17] = at 50.0 µM (retest, dose inferred, filed as 5.0)
structure (smiles),measurement,setting,value
C[C@]12CCC(=O)C=C1CC[C@@H]1C2CC[C@@]2(C)C1CC[C@@H]2OC(=O)C12OC1CCC2=O (stereo partly drawn),growth inhibition,[1]; at 1.2 µM,0%
same,growth inhibition,[1]; at 3.7 µM,23%
same,growth inhibition,[1]; at 11.0 µM,37%
same,growth inhibition,[1]; at 33.0 µM,83% (active)
same,growth inhibition,[1]; at 100.0 µM,96% (active)
same,growth inhibition,[2]; at 1.2 µM,-2%
same,growth inhibition,[2]; at 3.7 µM,-9%
same,growth inhibition,[2]; at 11.0 µM,8%
same,growth inhibition,[2]; at 33.0 µM,66%
same,growth inhibition,[2]; at 100.0 µM,96% (active)
same,growth inhibition,[3]; at 1.2 µM,-8%
same,growth inhibition,[3]; at 3.7 µM,-11%
same,growth inhibition,[3]; at 11.0 µM,27%
same,growth inhibition,[3]; at 33.0 µM,92% (active)
same,growth inhibition,[3]; at 100.0 µM,97% (active)
same,growth inhibition,[4]; at 1.2 µM,-15%
same,growth inhibition,[4]; at 3.7 µM,-4%
same,growth inhibition,[4]; [16],-16%
same,growth inhibition,[4]; at 11.0 µM,29%
same,growth inhibition,[4]; at 33.0 µM,79% (active)
same,growth inhibition,[4]; [17],87% (active)
same,growth inhibition,[4]; at 50.0 µM,86.2% (active)
same,growth inhibition,[4]; at 100.0 µM,95% (active)
same,growth inhibition,[5]; at 1.2 µM,5%
same,growth inhibition,[5]; at 3.7 µM,14%
same,growth inhibition,[5]; [16],6%
same,growth inhibition,[5]; at 11.0 µM,33%
same,growth inhibition,[5]; at 33.0 µM,90% (active)
same,growth inhibition,[5]; [17],86% (active)
same,growth inhibition,[5]; at 50.0 µM,88.8% (active)
same,growth inhibition,[5]; at 100.0 µM,97% (active)
same,growth inhibition,[6]; at 1.2 µM,-9%
same,growth inhibition,[6]; at 3.7 µM,-11%
same,growth inhibition,[6]; at 11.0 µM,5%
same,growth inhibition,[6]; at 33.0 µM,75% (active)
same,growth inhibition,[6]; at 100.0 µM,96% (active)
same,growth inhibition,[7]; [16],8%
same,growth inhibition,[7]; [17],93% (active)
same,growth inhibition,[7]; at 50.0 µM,88.7% (active)
same,growth inhibition,[8]; at 1.2 µM,10%
same,growth inhibition,[8]; at 3.7 µM,12%
same,growth inhibition,[8]; at 11.0 µM,14%
same,growth inhibition,[8]; at 33.0 µM,39%
same,growth inhibition,[8]; at 100.0 µM,96% (active)
same,growth inhibition,[9]; [16],39%
same,growth inhibition,[9]; [17],67%
same,growth inhibition,[9]; at 50.0 µM,65.1%
same,growth inhibition,[10]; at 1.2 µM,1%
same,growth inhibition,[10]; at 3.7 µM,23%
same,growth inhibition,[10]; [16],27%
same,growth inhibition,[10]; at 11.0 µM,45%
same,growth inhibition,[10]; at 33.0 µM,79% (active)
same,growth inhibition,[10]; [17],96% (active)
same,growth inhibition,[10]; at 50.0 µM,84.5% (active)
same,growth inhibition,[10]; at 100.0 µM,96% (active)
same,growth inhibition,[11]; at 1.2 µM,-3%
same,growth inhibition,[11]; at 3.7 µM,9%
same,growth inhibition,[11]; at 11.0 µM,36%
same,growth inhibition,[11]; at 33.0 µM,91% (active)
same,growth inhibition,[11]; at 100.0 µM,96% (active)
same,growth inhibition,[12]; at 1.2 µM,19%
same,growth inhibition,[12]; at 3.7 µM,17%
same,growth inhibition,[12]; at 11.0 µM,51%
same,growth inhibition,[12]; at 33.0 µM,94% (active)
same,growth inhibition,[12]; at 100.0 µM,97% (active)
same,growth inhibition,[13]; at 1.2 µM,18%
same,growth inhibition,[13]; at 3.7 µM,24%
same,growth inhibition,[13]; at 11.0 µM,57%
same,growth inhibition,[13]; at 33.0 µM,95% (active)
same,growth inhibition,[13]; at 100.0 µM,96% (active)
same,growth inhibition,[14]; [16],-21%
same,growth inhibition,[14]; [17],92% (active)
same,growth inhibition,[14]; at 50.0 µM,85.4% (active)
same,growth inhibition,[15]; at 1.2 µM,9%
same,growth inhibition,[15]; at 3.7 µM,14%
same,growth inhibition,[15]; at 11.0 µM,39%
same,growth inhibition,[15]; at 33.0 µM,83% (active)
same,growth inhibition,[15]; at 100.0 µM,97% (active)

# Reference: PubChem BioAssay (NCI)
